# Test results as given in PubChem BioAssay AID743279 (National Center for Advancing Translational Sciences (NCATS), 2014).
# In all, about 360,000 compounds went through this assay and about 17,000 (4.7%) were called active. Not shown: some 5% with an inconclusive outcome. Rule as the data show it: active = activity change below about -50%; inconclusive = mostly about -30% to -49%; inactive = weaker than that. Only a selection was taken, and actives are over-represented in it overall.
# Assay: qHTS for Inhibitors of Inflammasome Signaling: IL-1-beta AlphaLISA Primary Screen
# Conditions: THP-1 LPS/ATP IL-1B secretion, 16 h; at 57.5 µM, active compounds read low
# Summary of the method: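 Secreted IL-1B measured by AlphaLISA bead assay after 16 h compound exposure of THP-1 cells; compounds (final up to 57.5 uM) added 1 h before LPS (250 ng/mL) and ATP (1.25 mM) stimulation; lower signal means less secretion.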
# % is scaled to controls: 0 for no effect and ±100 for the full control effect.
row,Structure (SMILES),activity change
1,COc1cccc(-c2cc3nc4c(c(N5CCC6(CC5)OCCO6)n3n2)CCCC4)c1,-96.1% (active)
2,Clc1ccc(Nc2ccc3ccccc3n2)cc1,-15.6% (inactive)
3,CN1CCOC1c1ccc(C2OCCN2C)cc1 (stereo not drawn),5.1% (inactive)
4,Cn1c(SCC(=O)Nc2ccc(Br)cc2F)nnc1-c1ccco1,-12.1% (inactive)
5,Nc1ccccc1-c1nc2ccncc2[nH]1,-6.01% (inactive)
6,COc1cccc(CNS(=O)(=O)c2ccc3c(c2)CC(C)N3C(C)=O)c1 (stereo not drawn),4.38% (inactive)
7,O=C(Cc1ccc(Br)cc1)NCCc1ccccc1,-1.81% (inactive)
8,COc1ccc(/C=C2/C(=O)OCc3cc(OC)c(OC)cc32)c(OC)c1,-74.3% (active)
9,Cc1cccc(C)c1Cn1c(C)c(C(=O)NCc2cccc(Cl)c2)sc1=O,-13.4% (inactive)
10,O=C(COc1ccc2ccccc2c1)N1CCN(C(=O)c2cccs2)CC1,-11.7% (inactive)
11,N#Cc1ccc(OCC(=O)Nc2nc(-c3ccccn3)cs2)cc1,69.5% (inactive)
12,O=C(CNC(=O)c1ccc(-c2ccccc2)cc1)OCc1ccc(Cl)cc1,18.8% (inactive)
13,CC1(C)CC(=O)C=C(c2ccccc2CO)C1=O,22.9% (inactive)
14,COc1ccc(C(=O)Nc2ccc(F)cc2F)cc1,-11.8% (inactive)
15,C#CCOCCOCCOCCNc1nc(N2CCN(C(=O)[C@H](CCC(=O)O)n3cc(CN)nn3)CC2)nc(N2CCN(C(=O)[C@H](CCC(=O)O)n3cc(CN)nn3)CC2)n1,25.6% (inactive)
16,CCCCCc1ccc(-c2ccc(C(=O)O)cc2)nc1,46.9% (inactive)
17,COc1cc(NC(=O)C2CCN(c3cnccn3)CC2)cc(OC)c1,-9.18% (inactive)
18,CSc1nc2ccc(NC(=O)c3c(F)cccc3F)cc2s1,-101% (active)
19,O=c1nc(NO)ccn1C1CCCO1 (stereo not drawn),13.7% (inactive)
20,O=C(Nc1ccncc1)c1cc2ccccc2o1,-4.22% (inactive)

row,Structure (SMILES),activity change
1,CN(c1ccccc1)S(=O)(=O)c1cccc(NC(=O)Cc2ccc(Cl)cc2)c1,-55.5% (active)
2,CC1(C)CC(=O)C2=C(C1)N=C1SCCC(=O)N1C2c1ccc(C(F)(F)F)cc1 (stereo not drawn),0.519% (inactive)
3,O=C1/C(=C\c2ccc(O)cc2)CCC1CNc1ccc(Cl)cc1 (stereo not drawn),-106% (active)
4,O=C(Nc1cccc(NC(=O)c2cccc(F)c2)c1)c1ccccc1,15.3% (inactive)
5,Cc1ccc(NC(=O)Cn2sc3ccccc3c2=O)cc1,-108% (active)
6,CCOC(=O)C1(CCOC)CCN(Cc2ccc(C(=O)OC)cc2)CC1,4.83% (inactive)
7,COc1ccc(OCCCCN2CCC(C)CC2)cc1,-29.3% (inactive)
8,CC(C)Cc1nnc(N)s1,-2.84% (inactive)
9,Cc1cc(C)nc(-n2ncc3c2CC(c2ccc(C(C)C)cc2)CC3=O)n1 (stereo not drawn),-85.9% (active)
10,CC1CCN(C2=NC(=O)/C(=C/c3cn[nH]c3-c3ccccc3)S2)CC1,-59.2% (active)
11,COc1ccc(C(=O)Nc2ccc3nc(N4CCCCC4)cc(C)c3c2)cc1OC,30.7% (inactive)
12,CCC(=O)c1ccc(OCC(O)CN2CCN(c3cccc(C(F)(F)F)c3)CC2)cc1 (stereo not drawn),-11.4% (inactive)
13,CCCNC(=O)C1CC(=O)N(c2ccc(OCc3ccccc3)cc2)C1 (stereo not drawn),18% (inactive)
14,Cc1ccccc1-c1ccc2c(c1)O[C@@H](CN(C)Cc1ccc(C(=O)O)cc1)[C@@H](C)CN([C@H](C)CO)S2(=O)=O,20.6% (inactive)
15,COC(=O)CNS(=O)(=O)c1ccc(OC)cc1,-22.2% (inactive)
16,COc1cc2ccc(C(C)=O)c(O)c2cc1OC,-10.2% (inactive)
17,Cc1cc(OCCCCOc2ccc(C#N)cc2)ccc1[N+](=O)[O-],0% (inactive)
18,COCOCCn1cc(CN2CCS(=O)(=O)N(Cc3ccc(-c4ccc(OC)cc4)cc3)C(CC(C)C)C2=O)nn1 (stereo not drawn),-56.9% (active)
19,CC(C)CC1C(=O)N(Cc2cn(CC3CCCCC3)nn2)CCS(=O)(=O)N1Cc1ccc(-c2ccc(Cl)cc2)cc1 (stereo not drawn),-2.11% (inactive)
20,O=C(N/N=C/c1cc([N+](=O)[O-])ccc1O)/C(=C\c1cccs1)NC(=O)c1ccccc1,245% (inactive)

row,Structure (SMILES),activity change
1,Cc1c(NC(=O)COC(=O)/C=C/c2cccc(F)c2)c(=O)n(-c2ccccc2)n1C,-1.18% (inactive)
2,O=C(Nc1ccc(F)cc1)C(CCc1ccccc1)N1CCN(CC(=O)N2CCCC2)CC1 (stereo not drawn),-1.84% (inactive)
3,CC(Sc1nc2c([nH]c3ccccc32)c(=O)n1C)c1ccccc1 (stereo not drawn),27.7% (inactive)
4,OC[C@@H]1CN(Cc2cccs2)C[C@H](n2cnc3c(NC4CCCC4)ncnc32)O1,-3.1% (inactive)
5,Cc1nc(CN2CCN(C(=O)CCc3nnc(Cc4c[nH]c5ccccc45)o3)CC2)cs1,21.5% (inactive)
6,CC(=O)Nc1cc(-c2ccc(N3CCN(C)CC3)cc2)cn2c(-c3cccc(C(=O)N(C)C)c3)cnc12,-6.52% (inactive)
7,CC(C)(C)N1C(=O)[C@H]2[C@@H](c3ccc(Br)cc3)N3C(=O)N(c4cccc(Cl)c4)C(=O)[C@@]3(C)[C@H]2C1=O,-24.5% (inactive)
8,Cc1ccc(C(=O)Nc2c(C#N)c(C)c(C)n2Cc2ccccc2)cc1,-11.6% (inactive)
9,COc1cc(C2C(C#N)=C(N)Oc3n[nH]c(-c4ccccn4)c32)cc(OC)c1OC (stereo not drawn),1.38% (inactive)
10,COc1ccc(-c2cc(C(=O)Nc3ccccc3O)c3ccccc3n2)cc1,-84.2% (active)
11,CC(=O)Nc1ccc(S(=O)(=O)NCC(=O)OCc2cc(=O)oc3ccc4ccccc4c23)cc1,-58.2% (active)
12,CC(NC(=S)Nc1ccccc1)C1COc2ccccc2O1 (stereo not drawn),-4.51% (inactive)
13,O=c1oc2ccccc2cc1-c1csc(Nc2ccc(O)cc2)n1,-97.2% (active)
14,COC1(C2=NCCN2)COc2ccccc2O1 (stereo not drawn),6.63% (inactive)
15,CCOC(=O)CCCNC(=O)COC(=O)/C=C/c1ccc2c(c1)OCO2,-11.7% (inactive)
16,OCC(O)C1OCOC(C(O)CO)C1O (stereo not drawn),-2.84% (inactive)
17,CN(C(=O)CSc1nncc2ccccc12)C1CCCCC1,0% (inactive)
18,COC(=O)[C@H]1C[C@H](OC(=O)NCc2ccccc2)[C@@]2(O)CN(S(=O)(=O)c3ccc(C)cc3)CC2[C@H]1C(=O)OC (stereo partly drawn),-4.9% (inactive)
